From PubChem BioAssay (EPA / NIEHS)
Activity calls are given as the source filed them. Rule for the calls: active = hit-call score of the fitted dose curve at least 0.9, where 1 is the maximum; inactive = score below 0.9.

Experiments:
[1] = ATG_CRE_CIS: Attagene CIS-FACTORIAL HepG2 Assay for human cAMP Responsive Element (CRE) binding protein 3 (AID 2282926); details: HepG2 CRE cis-reporter, Attagene multiplexed mRNA; actives raise or lower the signal
Method in brief: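 Transfected HepG2 were treated for 24 hours, then RNA was extracted and reporter cDNA amplified with sequence-specific primers. Labelled fragments were separated by capillary electrophoresis, and the CRE signal was fitted bidirectionally with DMSO as baseline.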

[2] = target: CCAAT/enhancer-binding protein beta (Homo sapiens) (UniProt P17676); assay: ATG_C_EBP_CIS: Attagene CIS-FACTORIAL HepG2 Assay for human CCAAT/Enhancer Binding Protein (C/EBP) beta (AID 2282927); details: HepG2 Attagene cis-factorial transcription factor reporter; actives raise or lower the signal
Chain of CCAAT/enhancer-binding protein beta (Homo sapiens) (P17676 whole entry, looked up): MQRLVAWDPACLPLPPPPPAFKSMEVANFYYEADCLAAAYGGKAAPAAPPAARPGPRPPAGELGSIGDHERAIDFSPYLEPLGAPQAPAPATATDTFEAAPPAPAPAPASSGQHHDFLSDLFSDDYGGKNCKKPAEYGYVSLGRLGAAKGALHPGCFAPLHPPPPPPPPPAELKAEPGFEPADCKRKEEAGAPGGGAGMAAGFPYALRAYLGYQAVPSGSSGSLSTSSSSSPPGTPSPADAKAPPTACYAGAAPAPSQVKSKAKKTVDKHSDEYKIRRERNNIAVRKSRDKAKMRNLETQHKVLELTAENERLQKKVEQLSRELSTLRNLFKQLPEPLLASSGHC
Method in brief: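 Transiently transfected HepG2 (MRTU library, endogenous TF-driven promoters); 24 h dosing; total RNA → oligo(dT) RT → PCR → 6-FAM primer extension → HpaI digest → CE; fit bidirectionally vs DMSO.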

[3] = ATG_CMV_CIS: Attagene CIS-FACTORIAL HepG2 Assay for human CMV (Internal Marker) (AID 2282928); details: HepG2 CMV promoter reporter, transcription factor profiling; actives raise or lower the signal;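 note: endpoint acts as a background internal control marker rather than a target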
Method in brief: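 Cell system: HepG2, transiently transfected multiple reporter units under cis promoters. Exposure: 24 h. Detection: RT-PCR, FAM labeling, HpaI digestion, capillary electrophoresis. Analysis: bidirectional, DMSO baseline.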

[4] = ATG_DR4_LXR_CIS: Attagene CIS-FACTORIAL HepG2 Assay for human Liver X Receptor (LXR), DR4 submotif (AID 2282929); details: HepG2 Attagene DR4 cis-reporter, mRNA transcription; actives raise or lower the signal
Method in brief: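 HepG2 cells transiently transfected with cis-promoter-driven multiplexed reporter units (DR4 element) were dosed for 24 h. Reporter mRNA was quantified by RT-PCR, fluorescent primer extension, HpaI digestion and capillary electrophoresis; bidirectional fitting versus DMSO baseline.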

[5] = ATG_AP_1_CIS: Attagene CIS-FACTORIAL HepG2 Assay for human Activator Protein 1 (AP-1) (AID 2282931); details: HepG2 Attagene cis-factorial AP-1 reporter mRNA; actives raise or lower the signal
Method in brief: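 HepG2 cells transiently transfected with cis-element-driven multiplex reporter units; 24 h compound exposure. Reporter mRNA quantified by RT-PCR, FAM-labelled fragments resolved by capillary electrophoresis; bidirectional fit versus DMSO baseline.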

[6] = ATG_AP_2_CIS: Attagene CIS-FACTORIAL HepG2 Assay for human Activator Protein 2 (AP-2) (AID 2282932); details: HepG2 AP-2 cis-reporter, Attagene transcription factor profiling; actives raise or lower the signal
Method in brief: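 Multiplexed mRNA reporter assay in HepG2: cis-regulated units report endogenous factor activity after 24 h treatment. Fluorescence from capillary electrophoresis of RT-PCR products gives the signal, with DMSO as baseline.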

[7] = ATG_BRE_CIS: Attagene CIS-FACTORIAL HepG2 Assay for human Bone Morphogenetic Protein (BMP) Response Element (BRE) (AID 2282933); details: HepG2 BMP response element reporter, Attagene transcription factor profiling; actives raise or lower the signal
Method in brief: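 Transient MRTU transfection of human HepG2 liver cells; 24 h compound treatment; total RNA isolated, reverse-transcribed, PCR-amplified, 6-FAM labelled, HpaI-cut, capillary electrophoresis. DMSO = negative control/baseline, bidirectional fit.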

[8] = target: Transcription factor E2F1 (Homo sapiens) (UniProt Q01094); assay: ATG_E2F_CIS: Attagene CIS-FACTORIAL HepG2 Assay for human E2F Transcription Factor 1 (AID 2282935); details: HepG2 Attagene cis-reporter, E2F reporter RNA transcripts; actives raise or lower the signal
Chain of Transcription factor E2F1 (Homo sapiens) (Q01094 whole entry, looked up): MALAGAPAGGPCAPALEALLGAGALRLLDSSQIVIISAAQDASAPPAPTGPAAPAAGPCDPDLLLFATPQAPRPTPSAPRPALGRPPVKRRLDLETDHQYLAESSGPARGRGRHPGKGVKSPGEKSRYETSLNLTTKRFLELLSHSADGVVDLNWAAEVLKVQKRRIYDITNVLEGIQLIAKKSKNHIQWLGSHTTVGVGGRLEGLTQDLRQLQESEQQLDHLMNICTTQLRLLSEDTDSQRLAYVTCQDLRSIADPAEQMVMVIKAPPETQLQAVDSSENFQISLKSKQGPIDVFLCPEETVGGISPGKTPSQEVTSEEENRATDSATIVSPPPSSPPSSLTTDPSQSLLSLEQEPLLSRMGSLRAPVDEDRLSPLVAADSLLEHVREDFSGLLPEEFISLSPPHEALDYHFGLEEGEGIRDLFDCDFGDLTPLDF
Method in brief: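 Measures reporter transcript levels via RT-PCR with capillary electrophoresis detection in HepG2 cells harboring cis-regulated reporter units; 24 h post-dose; bidirectional curve fitting with DMSO as baseline.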

[9] = ATG_E_Box_CIS: Attagene CIS-FACTORIAL HepG2 Assay for human Enhancer Box (E-box) (AID 2282936); details: HepG2 E-box cis-reporter transcription, actives raise or lower the signal
Method in brief: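 First, HepG2 cells receive multiple cis-regulated reporter constructs by transient transfection. Next, chemicals are applied for 24 h. Finally, reporter mRNA is quantified via RT-PCR and capillary electrophoresis, with DMSO as baseline.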

[10] = ATG_EGR_CIS: Attagene CIS-FACTORIAL HepG2 Assay for human Early Growth Response 1 (EGR1) (AID 2282938); details: HepG2 Attagene CIS-FACTORIAL EGR reporter mRNA; actives raise or lower the signal
Method in brief: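 HepG2 cells transiently transfected with cis-promoter-driven multiplexed reporter transcription units; reporter mRNA measured 24 h after compound dosing by RT-PCR, 6-FAM primer extension, HpaI digestion and capillary electrophoresis. Bidirectional fit versus DMSO baseline.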

[11] = ATG_Ets_CIS: Attagene CIS-FACTORIAL HepG2 Assay for human Erythroblast Transformation Specific (ETS) (AID 2282941); details: HepG2 ETS cis-reporter transcription, actives raise or lower the signal
Method in brief: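 After transient cis-reporter transfection, HepG2 cells receive test chemical for 24 h. Reporter mRNA levels, measured by RT-PCR and capillary electrophoresis fluorescence, are analysed bidirectionally relative to the DMSO baseline.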

[12] = target: Hepatocyte nuclear factor 3-beta (Homo sapiens) (UniProt Q9Y261); assay: ATG_FoxA2_CIS: Attagene CIS-FACTORIAL HepG2 Assay for human Forkhead box A2 (FOXA2) (AID 2282942); details: HepG2 cis-reporter transcription factor activity, 24 h; actives raise or lower the signal
Chain of Hepatocyte nuclear factor 3-beta (Homo sapiens) (Q9Y261 whole entry, looked up): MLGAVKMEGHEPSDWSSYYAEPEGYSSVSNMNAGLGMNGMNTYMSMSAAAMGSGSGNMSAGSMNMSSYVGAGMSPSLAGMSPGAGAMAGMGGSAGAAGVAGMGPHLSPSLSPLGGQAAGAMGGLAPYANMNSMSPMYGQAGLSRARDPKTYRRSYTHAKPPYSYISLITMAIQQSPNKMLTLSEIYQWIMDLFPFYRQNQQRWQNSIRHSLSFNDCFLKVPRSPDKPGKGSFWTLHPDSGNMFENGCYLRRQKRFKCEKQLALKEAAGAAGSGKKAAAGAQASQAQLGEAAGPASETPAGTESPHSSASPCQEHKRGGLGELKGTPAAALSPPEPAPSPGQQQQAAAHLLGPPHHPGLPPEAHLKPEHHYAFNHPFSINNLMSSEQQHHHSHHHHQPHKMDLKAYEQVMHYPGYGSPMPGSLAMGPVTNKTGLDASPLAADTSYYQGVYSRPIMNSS
Method in brief: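 HepG2 cells transiently transfected with multiple cis-regulated reporter transcription units, dosed for 24 h. Reporter mRNA measured by RT-PCR, 6-FAM labelling, HpaI digestion and capillary electrophoresis; bidirectional fitting against DMSO baseline.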

[13] = ATG_GATA_CIS: Attagene CIS-FACTORIAL HepG2 Assay for human GATA Binding Protein (AID 2282944); details: HepG2 GATA cis-element reporter, Attagene multiplex mRNA; actives raise or lower the signal
Method in brief: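 Transient MRTU transfection, HepG2, 24 h compound exposure. Total RNA → oligo(dT) RT → PCR → 6-FAM primer extension → HpaI cut → CE. Bidirectional fit vs DMSO.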

[14] = ATG_GLI_CIS: Attagene CIS-FACTORIAL HepG2 Assay for human Zinc Finger Protein GLI1 (AID 2282945); details: HepG2, Attagene cis-factorial reporter mRNA, GLI element; actives raise or lower the signal
Method in brief: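 Transiently transfected HepG2 cells report endogenous transcription factor activity via cis-element-driven reporter units. After 24 h compound exposure, reporter mRNA was measured by RT-PCR with capillary electrophoresis; bidirectional fitting against DMSO baseline.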

[15] = ATG_M_61_CIS: Attagene CIS-FACTORIAL HepG2 Assay for M61 Transcription Factor (Internal Marker) (AID 2282937); details: HepG2 Attagene CIS-FACTORIAL M61 internal marker reporter; actives raise or lower the signal
Method in brief: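 HepG2 cells transiently transfected with cis-element-driven multiple reporter transcription units, dosed for 24 h. Reporter mRNA measured by RT-PCR, 6-FAM primer-extension labelling, HpaI digestion and capillary electrophoresis; bidirectional fit versus DMSO baseline.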

[16] = ATG_M_19_CIS: Attagene CIS-FACTORIAL HepG2 Assay for M19 Transcription Factor (Internal Marker) (AID 2282939); details: HepG2 Attagene CIS-FACTORIAL M19 internal marker reporter; actives raise or lower the signal
Method in brief: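 Transfect HepG2 with MRTU reporter library → dose chemical, 24 h → isolate total RNA, reverse-transcribe with oligo(dT) → PCR, 6-FAM label, HpaI cut (2 h, 37 C) → capillary electrophoresis. Bidirectional fit vs DMSO.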

[17] = ATG_ERE_CIS: Attagene CIS-FACTORIAL HepG2 Assay for Estrogen Response Element (ERE) (AID 2282940); details: HepG2 ERE cis-reporter, Attagene RNA transcript; actives raise or lower the signal
Method in brief: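 Transient MRTU transfection of human HepG2; cis-element promoters; 24 h dosing; total RNA → RT (oligo dT) → PCR → 6-FAM primer extension → HpaI digest → CE fluorescence. Bidirectional fit, DMSO baseline.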

[18] = ATG_FoxO_CIS: Attagene CIS-FACTORIAL HepG2 Assay for human Forkhead box O (FoxO) (AID 2282943); details: HepG2 Attagene cis-reporter, FoxO element, mRNA; actives raise or lower the signal
Method in brief: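 Read-out: fluorescence of 6-FAM-labelled reporter cDNA fragments resolved by capillary electrophoresis. Transiently transfected HepG2 cells were dosed for 24 h; activity fitted in both directions relative to DMSO controls.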

[19] = target: Aryl hydrocarbon receptor (Homo sapiens) (UniProt P35869); assay: ATG_Ahr_CIS: Attagene CIS-FACTORIAL HepG2 Assay for human Aryl Hydrocarbon Receptor (Ahr) (AID 2282930); details: HepG2 AhR cis-factorial reporter transcription; actives raise or lower the signal
Chain of Aryl hydrocarbon receptor (Homo sapiens) (P35869 whole entry, looked up): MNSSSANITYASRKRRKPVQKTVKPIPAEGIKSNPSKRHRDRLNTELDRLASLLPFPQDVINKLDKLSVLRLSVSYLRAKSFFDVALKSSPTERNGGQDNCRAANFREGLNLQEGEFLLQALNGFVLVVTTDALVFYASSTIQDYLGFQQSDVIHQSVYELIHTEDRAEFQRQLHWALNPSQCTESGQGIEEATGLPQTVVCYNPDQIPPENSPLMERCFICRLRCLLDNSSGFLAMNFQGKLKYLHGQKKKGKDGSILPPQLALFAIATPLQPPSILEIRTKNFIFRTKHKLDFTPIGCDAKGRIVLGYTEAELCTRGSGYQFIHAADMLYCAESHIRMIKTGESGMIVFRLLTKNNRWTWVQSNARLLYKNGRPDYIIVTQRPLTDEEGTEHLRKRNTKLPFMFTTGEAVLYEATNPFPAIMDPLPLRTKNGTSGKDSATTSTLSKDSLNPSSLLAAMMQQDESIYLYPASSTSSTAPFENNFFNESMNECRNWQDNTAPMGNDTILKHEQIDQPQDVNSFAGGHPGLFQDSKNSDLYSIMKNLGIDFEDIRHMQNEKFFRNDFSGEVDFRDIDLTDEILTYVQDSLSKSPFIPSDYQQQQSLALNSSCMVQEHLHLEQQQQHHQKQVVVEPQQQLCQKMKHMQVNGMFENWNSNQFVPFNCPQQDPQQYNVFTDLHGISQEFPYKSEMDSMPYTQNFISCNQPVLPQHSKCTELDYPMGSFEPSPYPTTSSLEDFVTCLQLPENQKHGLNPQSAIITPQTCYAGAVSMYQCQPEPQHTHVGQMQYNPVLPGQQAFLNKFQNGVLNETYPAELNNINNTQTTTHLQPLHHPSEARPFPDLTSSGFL
Method in brief: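 Read-out: reporter mRNA quantified by RT-PCR with fluorescent primer extension and capillary electrophoresis. Human HepG2 liver cells carried transfected cis-promoter reporter units and were exposed to chemical for 24 h; gain or loss fitted relative to DMSO.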

Measured: AC50

CC(C#N)(CCC(=O)O)N=NC(C)(C#N)CCC(=O)O (stereo not drawn)
inactive: [1] | [2] | [3] | [4] | [5] | [6] | [7] | [8] | [9] | [10] | [11] | [12] | [13] | [14]

Cc1ccc(C=O)cc1
inactive: [1] | [2] | [3] | [4] | [5] | [6] | [8] | [9] | [15] | [10] | [16] | [17] | [11] | [12] | [18] | [13] | [14]

CC(=O)OCC=Cc1ccccc1
inactive: [1] | [2] | [3] | [19] | [5] | [6] | [7] | [8] | [9] | [15] | [10] | [16] | [11] | [12] | [18] | [13] | [14]

BrC1CCC(Br)C(Br)CCC(Br)C(Br)CCC1Br (stereo not drawn)
inactive: [1] | [2] | [4] | [6] | [7] | [8] | [9] | [15] | [16] | [12]
active: [3] 23.9 µM | [5] 36.2 µM | [11] 143 µM | [18] 87 µM | [13] 66.3 µM | [14] 69.1 µM

C=C(C)C(=O)OCCOC(=O)CC(C)=O
inactive: [1] | [2] | [3] | [19] | [5] | [6] | [7] | [8] | [9] | [10] | [16] | [11] | [12] | [18] | [13] | [14]

O=Nc1ccc(Nc2ccccc2)cc1
active: [2] 8.78 µM | [3] 8.52 µM | [4] 25.3 µM | [9] 9.04 µM | [10] 37.7 µM | [12] 47.9 µM | [14] 55 µM
inactive: [1] | [5] | [6] | [8] | [15] | [16] | [17] | [11] | [18] | [13]

NC(=O)Nc1ccc(Cl)cc1
inactive: [1] | [2] | [3] | [4] | [5] | [6] | [7] | [8] | [9] | [15] | [10] | [16] | [11] | [12] | [13] | [14]
